PubChem BioAssay AID624330 (Southern Research Specialized Biocontainment Screening …, 2012)
Out of some 340,000 compounds screened, about 2,100 (0.62%) were called active. These entries were drawn from the full list. Measured potencies and affinities stand elsewhere. A number with no mark means an inactive call.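 Rule for the calls: active = first-screen hits whose inhibition reached a set limit at any dose in the follow-up dose series; inconclusive = inhibition above the set first-screen limit but never retested; inactive = the rest.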

target: Rac GTPase-activating protein 1 (Homo sapiens) (UniProt Q9H0H5); assay: MgcRacGAP GTPase-activating activity inhibitors, confirmation, biochemical, ADP Hunter fluorescence, primary and confirmatory (AID 624330); conditions: MgcRacGAP-stimulated Rac1 GTP hydrolysis, at 30 µM, stronger effect = higher value, GST-tagged Rac1 F28L mutant substrate;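 note: fluorescence reports GDP produced by GAP-driven GTP hydrolysis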
Sequence (Q9H0H5 whole entry, looked up): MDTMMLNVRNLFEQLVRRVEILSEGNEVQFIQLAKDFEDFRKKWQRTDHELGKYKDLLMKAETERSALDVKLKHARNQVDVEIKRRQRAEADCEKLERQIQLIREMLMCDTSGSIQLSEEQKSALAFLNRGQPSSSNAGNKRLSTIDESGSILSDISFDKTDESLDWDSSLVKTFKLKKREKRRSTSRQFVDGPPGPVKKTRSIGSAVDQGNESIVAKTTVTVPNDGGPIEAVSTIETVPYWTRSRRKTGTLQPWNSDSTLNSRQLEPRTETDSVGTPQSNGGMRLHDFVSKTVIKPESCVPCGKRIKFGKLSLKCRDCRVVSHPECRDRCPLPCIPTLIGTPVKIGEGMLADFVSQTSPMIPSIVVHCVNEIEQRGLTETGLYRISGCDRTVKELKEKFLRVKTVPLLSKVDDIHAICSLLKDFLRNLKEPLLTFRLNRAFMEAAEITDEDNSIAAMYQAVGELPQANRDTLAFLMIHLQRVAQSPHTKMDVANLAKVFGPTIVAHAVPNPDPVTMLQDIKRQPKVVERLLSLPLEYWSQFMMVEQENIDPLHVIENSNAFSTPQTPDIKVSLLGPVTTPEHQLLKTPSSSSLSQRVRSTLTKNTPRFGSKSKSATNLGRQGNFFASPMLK

First: Cc1ccc(C(=O)COC(=O)c2cnccn2)cc1
Second: COc1ccc(N2CC(C(=O)OCC(=O)c3ccc(C)cc3)CC2=O)cc1 (stereo not drawn)
The inhibition of the first is lower: -2.3% for the first, -1.09% for the second.

Compared with `O=C(C1CCCN(S(=O)(=O)c2ccc(Cl)cc2)C1)N(Cc1cccs1)C1CC1` (stereo not drawn), `O=C(CCCc1cccs1)N1CCN(S(=O)(=O)c2ccccc2Br)CC1` is higher in inhibition: 6.33% for the first, 8.03% for the second.

Going from `CCn1c(SCC(=O)Nc2cc(C)on2)nnc1-c1ccc(OC)cc1` to `CCn1c(C)nc2c(C)[n+](CC(=O)c3ccc(Br)cc3)ccc21`, the inhibition rises from -3.69% to 8.56%.

First: OC(CNCc1cccs1)c1ccccc1 (stereo not drawn)
Second: O=C(NCc1cccs1)c1nc2ncccn2n1
The inhibition of the first is lower: 8.64% for the first, 10.9% for the second.

First: COc1cccc(CN2CCN(S(=O)(=O)c3ccc(Cl)s3)CC2)c1
Second: O=C(c1cccnc1)N1CCN(S(=O)(=O)c2ccc(S(=O)(=O)N3CCCC3)cc2)CC1
The inhibition of the first is lower: -1.96% for the first, 2.14% for the second.

Compared with `CCOc1ccc(/C=N/n2cc(-c3ccccc3)[nH]c2=S)cc1`, `Nc1nonc1-n1nnc(C(=O)N/N=C/c2ccc(OCc3ccccc3F)cc2)c1CN1CCCCC1` is lower in inhibition: 7.02% for the first, -2.32% for the second.

Going from `CCOC(=O)C1(C(=O)OCC)NC(=O)CC1CC(C)C` (stereo not drawn) to `COC(=O)c1ccc(OC(=O)C2CC(=O)N(c3cccc(C)c3)C2)cc1` (stereo not drawn), the inhibition falls from 0.34% to -2.41%.

Compared with `COc1ccc(NC(=S)NCCc2ccc(F)cc2)c(OC)c1`, `CCc1ccc(N(CC(=O)Nc2ccc(OC)cc2OC)S(C)(=O)=O)cc1` is higher in inhibition: 5.59% for the first, 6.83% for the second.

Compared with `CC1CN(C(=O)CCCN2C(=O)c3ccccc3C2=O)CC(C)O1` (stereo not drawn), `CC1CN(CN2C(=O)c3ccccc3C2=O)CC(C)O1` (stereo not drawn) is lower in inhibition: -0.39% for the first, -0.88% for the second.

Compared with `Cc1ccccc1OCCCCCn1ccnc1`, `Clc1ccccc1OCCCCn1ccnc1` is lower in inhibition: 2.87% for the first, -1.42% for the second.

Going from `C/C=C/c1ccc(OCCCCOc2ccc(OC)cc2)c(OC)c1` to `C/C=C/c1ccc(OCCCCN2CCC(C)CC2)c(OC)c1`, the inhibition rises from 8.38% to 17.4%.

Compared with `Fc1ccccc1OCCCCCN1CCCC1`, `Fc1ccccc1OCCCCN1CCCCC1` is higher in inhibition: 10.2% for the first, 24.8% for the second.

Going from `CCn1c2ccccc2c2cc(NC(=O)COC(=O)c3cc(S(N)(=O)=O)c(Cl)cc3Cl)ccc21` to `O=C(COC(=O)c1ccccc1Cl)NCc1ccco1`, the inhibition falls from 11.3% to 6.58%.

First: O=C(Nc1nnc(C2CC2)s1)C1Cc2ccccc2CN1C(=O)c1ccco1 (stereo not drawn)
Second: O=C(CSc1nnc(NC(=O)c2ccccc2F)s1)NC1CC1
The inhibition of the first is higher: 6.66% for the first, 2.69% for the second.

First: c1cn(CCCNc2ncnc3nc[nH]c23)cn1
Second: CCc1cc(=O)oc2c(C)c(OCC(=O)NCCCn3ccnc3)ccc12
The inhibition of the first is higher: 8.22% for the first, 5.6% for the second.

First: CCCNC(=O)CNC(=S)N(Cc1ccccc1F)C1CCCCC1
Second: CCC1CCCCN1C(=S)NC(=O)c1ccc(F)c(S(=O)(=O)N2CCOCC2)c1 (stereo not drawn)
The inhibition of the first is higher: 8.76% for the first, 0.38% for the second.

Going from `CCCN(CC(=O)Nc1ccc(F)c(F)c1F)C(=O)Cn1c(=O)cnc2ccccc21` to `COc1ccc(NC(=O)CN(C)C(=O)Cn2c(=O)oc3ccccc32)cc1`, the inhibition falls from 5.6% to 3.28%.

Compared with `O=C(OCC(=O)N1CCc2ccccc2C1)c1c(F)cccc1Cl`, `Cc1ccc(C(=O)OCC(=O)Nc2ccc(F)c(Cl)c2)o1` is higher in inhibition: 4.76% for the first, 5.92% for the second.

First: O=C1CN(C(=O)COC(=O)c2ccc(N3CCCCCC3)c([N+](=O)[O-])c2)c2ccccc2N1
Second: COC(=O)c1ccc(CNC(=O)C2CCC(=O)N(CCc3ccccc3)C2)cc1 (stereo not drawn)
The inhibition of the first is higher: 13.5% for the first, 6.06% for the second.

First: CCOc1cc(/C=C2/C(=O)ON=C2C)ccc1O
Second: COc1cc(/C=C2/C(=O)CNC2=O)ccc1O
The inhibition of the first is lower: 21.6% for the first, 28.6% for the second.

Compared with `COc1cc(/C=C2/CC/C(=C/c3ccc(O)c(OC)c3)C2=O)ccc1O`, `COc1ccc(/C=C2\CC/C(=C\c3ccc(OC)c(OC)c3)C2=O)cc1OC` is lower in inhibition: 22% for the first, 4.49% for the second.

Compared with `CCN1C/C(=C/c2ccc(OC)c(O)c2)C(=O)/C(=C/c2ccc(OC)c(O)c2)C1`, `COc1ccc(/C=C2\CN(Cc3ccccc3)C/C(=C\c3ccc(OC)c(O)c3)C2=O)cc1O` is lower in inhibition: 8.1% for the first, 7.6% for the second.

Going from `CCOc1cc(/C=C2\CCCC(C(=O)C(F)(F)F)=C2O)ccc1O` to `CCOc1cc(/C=C2\CCn3c2nc2cc(Cl)ccc2c3=O)ccc1O`, the inhibition falls from 25.9% to 15.1%.

Compared with `NNC(=O)c1ncoc1-c1ccc(Cl)cc1`, `CC(=O)Nc1ccc(S(=O)(=O)Nc2nccc(/C=C/c3ccc(Cl)cc3)n2)cc1` is lower in inhibition: 5.93% for the first, -0.65% for the second.

First: C=CCN1CC2CC3(COc4cc(C)cc(C)c4)C=CC2(O3)C1=O (stereo not drawn)
Second: COCC1CCN(C(=O)c2cc(COc3ccc(OC)cc3Cl)on2)C1 (stereo not drawn)
The inhibition of the first is higher: 14.1% for the first, 10.9% for the second.

First: COc1ccc(CNC(=O)C[C@H]2C[C@H](C(=O)N3CCOCC3)[C@@]3(C)c4[nH]c5cc(-c6ccco6)ccc5c4CCN3C2=O)cc1OC
Second: COc1cccc(C2C(C(=O)c3cccs3)=C(O)C(=O)N2CCN2CCOCC2)c1OC (stereo not drawn)
The inhibition of the first is higher: 15.1% for the first, 10.9% for the second.

Compared with `O=C(C=Cc1ccccn1)c1ccccc1`, `Oc1ccc(/C(Cc2ccccn2)=N\Nc2ccccc2)c(O)c1` is higher in inhibition: 3.53% for the first, 13.1% for the second.

Compared with `CCO[C@@H]1OC(C(=O)N2CCOCC2)=C[C@H](c2ccc(Br)cc2)[C@H]1CCCO`, `COc1ccccc1-c1ccc(Nc2ccc(C(=O)N3CCOCC3)cc2)nn1` is lower in inhibition: 9.4% for the first, 2.87% for the second.

Compared with `CC(C)CCNC(=O)C(c1ccncc1)N(C(=O)Cn1nnc(-c2ccc(F)cc2)n1)c1ccccc1F` (stereo not drawn), `CC(=O)c1ccc(Nc2ccc(-c3ccccc3C)nn2)cc1` is higher in inhibition: 2.28% for the first, 2.32% for the second.

Compared with `CSc1ccccc1NC(=O)CSc1n[nH]c(C)c1[N+](=O)[O-]`, `Cn1c(=O)c([N+](=O)[O-])c(NCc2ccccc2Cl)c2ccccc21` is lower in inhibition: 8.49% for the first, 8.45% for the second.

First: CN1C(=O)/C(=C/c2ccc(O)c([N+](=O)[O-])c2)N(C)C1=S
Second: COc1cc(/C=C2/C(=O)N(C)C(=S)N2C)ccc1OCc1cccc(F)c1
The inhibition of the first is higher: 12.6% for the first, 8.12% for the second.

Going from `O=C(C[C@@H]1C[C@@H]2c3cc(NS(=O)(=O)c4ccc(F)cc4)ccc3O[C@@H]2[C@@H](CO)O1)NC1CCCCC1` to `COc1ccc(S(=O)(=O)NC(C)C(=O)Nc2cccc(C(C)=O)c2)cc1` (stereo not drawn), the inhibition rises from 7.42% to 8.82%.

Compared with `CSc1cccc(NC(=S)N(CCC(C)C)C2CCN(C(C)C)CC2)c1`, `COc1ccc(NC2CCCN(C(=O)c3cccc(C)n3)C2)cc1OC` (stereo not drawn) is higher in inhibition: 1.15% for the first, 26.1% for the second.

First: O=C(NCc1ccncc1)C(=O)N/N=C/c1cccnc1
Second: Oc1cccc(/C=N/Nc2ncnc3c2ncn3Cc2ccccc2)c1
The inhibition of the first is lower: -4.63% for the first, 15.2% for the second.

Compared with `O=P(Cc1ccccc1O)(c1ccccc1)c1ccccc1`, `Cc1nc(C/C(=N\Nc2ccccc2)c2ccc(O)cc2O)cs1` is higher in inhibition: 3.4% for the first, 10.9% for the second.

Compared with `Cc1ccc(O)c(CN(C)Cc2cc(C)ccc2O)c1`, `Cc1ccc(S(=O)(=O)c2ccc(C)cc2)cc1` is higher in inhibition: -9.02% for the first, 5.53% for the second.

Compared with `CCN(CC)CCn1c2ccccc2c2nc3ccccc3nc21`, `CCc1cc2c(=O)c(-c3nc4ccccc4n3C)c(C)oc2c(CN(CC)CC)c1O` is lower in inhibition: 11.3% for the first, 8.27% for the second.

Compared with `Cc1cc(N2C(=O)C3C4CCC(C4)C3C2=O)no1` (stereo not drawn), `Cc1cn([C@H]2C[C@H](O)[C@@H](CNCc3ccccc3)O2)c(=O)[nH]c1=O` is higher in inhibition: -3.98% for the first, 7% for the second.

First: CC(=O)NC(NC(=S)Nc1ccc(N=Nc2ccccc2)cc1)C(Cl)(Cl)Cl (stereo not drawn)
Second: CC(=O)Nc1ccc(S(=O)(=O)c2ccc(C)cc2)cc1
The inhibition of the first is lower: 7.33% for the first, 10.7% for the second.

First: COc1cccc(N2CC(NC(=O)c3ccc4ccccc4c3)CC2=O)c1 (stereo not drawn)
Second: COC(=O)C1CC(=O)N(c2ccc(C)cc2)C1 (stereo not drawn)
The inhibition of the first is higher: 6.5% for the first, 1.9% for the second.

First: CC(C)=CCN1CCN(CCCn2cccn2)CC1CCO (stereo not drawn)
Second: CN(C)c1ccc(/C=c2\sc3n(c2=O)CCCN=3)cc1
The inhibition of the first is lower: 0.56% for the first, 9.18% for the second.

First: COC(=O)C1(Cc2ccc(O)cc2)OC(=O)C(O)=C1c1ccc(O)cc1 (stereo not drawn)
Second: O=C(Cc1cscn1)c1ccc(O)cc1O
The inhibition of the first is higher: 16.3% for the first, 0.47% for the second.

First: COc1cc(C(=O)NCCC(=O)N2CCC3(CC2)NCCc2[nH]cnc23)cc(OC)c1OC
Second: COc1cccc(/C=N/Nc2ncnc3c2ncn3Cc2ccccc2)c1O
The inhibition of the first is lower: 1.24% for the first, 7.53% for the second.

Going from `Cc1nc(CC(=O)c2ccc(O)cc2O)cs1` to `O=c1ccn([C@@H]2O[C@H](CNCC3=Cc4cc(O)ccc4OC3)[C@@H](O)[C@H]2O)c(=O)[nH]1`, the inhibition rises from -0.73% to 20%.

Going from `C#CCOCCOCCOCCNc1nc(N2CCN(C(=O)CCCCCCCCCCNC(=O)[C@@H](CCC(=O)O)n3cc(CCCCCN)nn3)CC2)nc(N2CCN(C(=O)CCCCCCCCCCNC(=O)[C@@H](CCC(=O)O)n3cc(CCCCCN)nn3)CC2)n1` to `O=c1/c(=C/c2ccc([N+](=O)[O-])cc2)sc2n1CCCN=2`, the inhibition rises from 0.63% to 9.61%.

First: CSc1nnc2ccc(-c3ccccn3)nn12
Second: O=c1/c(=C\c2ccc(F)cc2)sc2n1CCCN=2
The inhibition of the first is higher: -3.72% for the first, -5.16% for the second.

With `O=c1/c(=C\c2ccc3c(c2)OCO3)sc2n1CCCN=2` the inhibition was 8.3%.
